PfHsp40 rescue – rescue of PfHsp40-mediated yeast toxicity; S. cerevisiae expressing PfHsp40, growth rescue, ATP luminescence; growth rescue, % at 12.5 µM; 340,000 compounds, 0.68% hits; AID 504582; in the data active = growth rescue above about 28%, passing the limit was not always enough; inconclusive = no clear call, values can overlap the other calls;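 also: yeast W303a lacking pdr1 and pdr3 grown in galactose medium; growth measured after three days at 30 °C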
PrPC surface inh – inhibitors of human cell surface prion protein PrPC. inhibition, % at 13.8 µM. 370,000 compounds, 0.43% hits. TR-FRET read-out; in the data active = inhibition above about 24%; also: 0% = median of the test wells and 100% = reference compound wells
PrP UTR inh – suppresses PrP 5' UTR mRNA reporter expression; cell-based PrP 5' UTR mRNA reporter, plate reader; 340,000 compounds, 0.35% hits; inhibition, % (no concentration beside the values); in the data active = inhibition above about 52%; also: 0 = median of the neutral control wells
GDH-TPI inh – counter-screen for M. tuberculosis FBA inhibitors: GDH-TPI coupled enzymes; inhibition, % at 4.8 µM; 360,000 compounds, 1.2% hits; GDH-TPI coupled enzyme counterscreen, NADH absorbance; in the data active = inhibition above about 30%;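 also: 0% = DMSO wells and 100% = wells lacking the enzyme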
BJeLR lethal – BJeLR cell viability loss; 300,000 compounds, 0.17% hits; AID 1554; BJeLR (HRASV12) viability, CellTiter-Glo ATP luminescence, 48 h; inhibition, % (test concentration not listed); in the data active = inhibition above about 50%; inconclusive = no clear call, values can overlap the other calls
FBA Mtb inh – inhibitors of M. tuberculosis fructose-bisphosphate aldolase; inhibition, % at 1 µM; P9WQA3; 360,000 compounds, 2.3% hits; purified M. tuberculosis FBA, fluorescence read-out; in the data active = inhibition above about 27%;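 also: 0% = vehicle and 100% = reference inhibitor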
Target sequence (P9WQA3 whole entry, looked up): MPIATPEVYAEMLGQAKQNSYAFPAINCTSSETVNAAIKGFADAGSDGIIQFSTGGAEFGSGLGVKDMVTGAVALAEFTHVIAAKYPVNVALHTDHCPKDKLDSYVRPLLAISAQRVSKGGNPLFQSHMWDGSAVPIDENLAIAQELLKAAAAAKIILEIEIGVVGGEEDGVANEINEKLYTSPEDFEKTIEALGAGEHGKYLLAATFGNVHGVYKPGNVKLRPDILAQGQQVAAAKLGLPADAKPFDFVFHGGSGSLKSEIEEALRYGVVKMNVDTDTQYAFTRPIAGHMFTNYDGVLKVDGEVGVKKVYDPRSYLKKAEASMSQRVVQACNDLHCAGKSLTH
PrP UTR cherry – prion 5' UTR mRNA inhibition, cherry-pick retest | shares compounds with PrP UTR inh | cell-based prion protein 5' UTR reporter, plate reader | inhibition, % at 2.5 µM | 1,100 compounds, 48% hits; in the data active = inhibition above about 54%; inconclusive = no clear call, values can overlap the other calls
Active calls of the source: *; ? = inconclusive; nt = not tested or not shown; ! = not active in a repeat. Most compounds without a hit are left out; they make up all but 4.5% or so of the library.

SMILES	PfHsp40 rescue	PrPC surface inh	PrP UTR inh	GDH-TPI inh	BJeLR lethal	FBA Mtb inh	PrP UTR cherry
CCCCOCCCNC(=O)C[C@H]1C[C@@]2(C(=O)OC)C(=C[C@H](C(C)C)O[C@@H]2C2CC2)N(CCc2ccc(OC)c(OC)c2)C1=O	nt	1.4	nt	nt	nt	nt	nt
CCOc1ccc(-n2c(SCC(=O)Nc3ccc(S(=O)(=O)Nc4cc(C)nc(C)n4)cc3)nnc2-c2cccc(C)c2)cc1	nt	10.8	nt	nt	nt	nt	nt
CC(C)NC(=O)C1(C)CSCC(=O)N1C1CCN(Cc2ccccc2)CC1 (stereo not given)	nt	-6.6	nt	nt	nt	nt	nt
Cn1cc2cc(NC(N)=S)ccc2n1	0.0	-4.4	-14.9	-3.1	-6.9	12.0	nt
O=C(CSc1ncnc2sc3c(c12)CCCC3)Nc1ccc(Oc2ccccc2)cc1	nt	2.4	nt	nt	nt	nt	nt
Cc1c(C)c2ccc(OCC(=O)Nc3ccccn3)c(C)c2oc1=O	-1.3	-2.6	92.9*	0.9	29.1	7.5	94.2*
CCc1nn(CC(=O)N2CCC(C)CC2)c(=O)c2cccn12	0.2	2.8	-13.1	-5.2	-3.4	-0.8	nt
CN1CCc2c(c3ccccc3n2Cc2ccccc2)C1	0.5	-5.0	58.3*!	-8.8	3.3	0.6	-5.8
Cc1ccc(-n2c(O)c(C=Nc3ccc4c(c3)OCO4)c3ccccc3c2=O)cc1C	0.8	-3.5	22.0	4.7	9.5	1.8	nt
C[C@]12CCC3C(CCC4=CC(O)CC[C@@]43/C=N/O)C1(O)CCC2C1=CC(=O)OC1 (stereo not given in full)	0.1	2.5	79.7*	2.5	69.4*	0.9	70.2*
N/C(=N\OC(=O)c1ccc([N+](=O)[O-])cc1Cl)c1ccccn1	-2.7	-6.0	65.3*	6.6	-2.1	-0.9	?
C#CCN1C(=O)[C@@](O)(c2cccn2C)c2cc(F)ccc21	nt	1.4	nt	nt	nt	nt	nt
O=c1[nH]c(=S)n(C2CC2)c(O)c1/C=N/Nc1ccccc1	0.9	-5.7	-35.3	18.7	-14.5	-5.1	nt
O=C(O)c1ccc2c(c1)C(=O)N(c1ncccn1)C2=O	-1.7	-3.6	-13.7	-0.4	0.6	0.4	nt
CC(=O)N1CCCN(C(=O)CCn2nnc3ccccc32)CC1	nt	-4.8	nt	nt	nt	nt	nt
O=C(CN1C(=O)c2ccccc2S1(=O)=O)c1ccccc1Cl	-0.2	3.9	69.0*	-1.0	13.3	-0.6	70.5*
CC1CCN(C(=O)c2ccc(COc3ccccc3Cl)o2)CC1	-0.5	9.6	76.5*	-0.9	-7.2	2.2	-6.2
NC(Cc1ccc(O)cc1)c1cn([C@@H](CCC(=O)O)C(=O)N2CCNCC2)nn1 (stereo not given in full)	7.7	1.2	64.0*	9.9	-2.5	3.8	-1.8
COc1ccc(CN(C)CC(=O)Nc2ccccc2C(F)(F)F)cc1	-0.3	4.8	80.6*	-0.9	-4.5	-1.3	-19.2
CCn1c(C)cc(C(=O)COC(=O)c2ccccc2[N+](=O)[O-])c1C	-4.5	nt	94.5*	2.5	nt	-3.7	96.9*
Oc1ccc(Oc2ccccc2F)c2cccnc12	nt	2.7	nt	nt	nt	nt	nt
C=CCN1CCN(C(CC(C)C)c2nnnn2CCOC)CC1 (stereo not given)	-0.9	-8.9	11.6	-4.2	-3.5	1.7	nt
Cc1ccc(NC(=O)O/N=C/c2c(C)nn(C(C)(C)C)c2C)cc1Cl	6.6	-5.7	88.5*	0.0	3.3	1.5	87.0*
O=[N+]([O-])c1cccc2nc3ccccc3c(NCCCn3ccnc3[N+](=O)[O-])c12	0.0	-13.3	87.1*	17.2	nt	-1.2	95.2*
COC(=O)c1cccc(Cn2c(Cl)c(/C=N/Nc3ccccc3C)sc2=O)c1	-0.4	2.1	-22.5	16.5	5.6	-2.0	nt
SMILES	PfHsp40 rescue	PrPC surface inh	PrP UTR inh	GDH-TPI inh	BJeLR lethal	FBA Mtb inh	PrP UTR cherry
C=CCN(CC=C)S(=O)(=O)c1ccc(NC(=S)NC(=O)/C=C/c2ccccc2)cc1	-2.0	2.0	59.1*	31.1*	-3.9	1.9	-9.4
c1ccc2cc(Cn3ccc4ccc(-c5ccc6cc[nH]c6c5)cc43)ccc2c1	nt	-5.2	nt	nt	nt	nt	nt
CC(=O)OCC(=O)[C@@]1(O)CC[C@H]2[C@@H]3CCC4=CC(=O)CC[C@]4(C)[C@H]3[C@@H](O)C[C@@]21C	15.2	11.6	65.4*!	3.6	-12.4	-1.8	-13.3
CCCN(CCC)S(=O)(=O)c1ccc(C(=O)O)cc1	-1.5	2.2	-16.1	7.2	1.2	2.5	nt
Cn1c(O)c(/C=N/NC(=O)c2cc3ccccc3cc2O)c2ccccc21	-0.6	-8.5	-26.4	18.4	5.9	-8.2	nt
COc1ccc(C(=O)NC(=O)Nc2cc(C)ccn2)cc1	-1.5	5.5	61.0*	13.2	9.3	-1.2	64.0*
Cc1nc2ccccc2c(=O)n1/N=C/c1c(O)ccc2oc3c(c12)CCCC3	0.4	-4.3	60.8*	7.5	-0.8	1.0	-2.2
Cc1ccsc1C(=O)OCC(=O)c1cc(C)n(C)c1C	-0.2	3.6	59.2*	2.2	nt	113.5*	63.2*
C#Cc1cccc(OC[C@@H](O)CN2CCC(C(O)(c3ccccc3)c3ccccc3)CC2)c1	nt	-19.6	nt	nt	nt	nt	nt
Oc1c(C(c2ccccc2Cl)N2CCCC2)ccc2cccnc12 (stereo not given)	-1.2	8.8	-19.7	-3.2	-10.4	-3.0	nt
CCCN(CCC)C(=O)c1ccc2c(=O)n(Cc3ccco3)c(=S)[nH]c2c1	-0.7	1.3	82.8*	1.6	-0.9	-2.8	17.3
Cc1cc(C(=O)COC(=O)c2ccccc2Br)c(C)n1CC1CCCO1 (stereo not given)	-2.2	0.1	77.4*	17.9	2.2	6.9	70.9*
COC1C=CC=C(C)C(=O)NC2=CC(=O)C(N)=C(CC(C)CC(OC)C(O)C(C)C=C(C)C1OC(N)=O)C2=O (stereo not given)	0.9	-32.6	76.4*	23.3	nt	-2.3	82.2*
CCC[C@H]1[C@@H](NCC2CCCCC2)CC[C@@]23CCCN2C(=O)CCC[C@@H]13	nt	4.4	nt	nt	nt	nt	nt
COC(=O)C[C@@H]1CC[C@H]2[C@@H](COc3ccc(NC(=O)c4ccc(C(F)(F)F)cc4)cc3C(=O)N2C)O1	nt	4.0	nt	nt	nt	nt	nt
CC(Oc1ccc2c3c(c(=O)oc2c1)CCC3)C(=O)NCC1CCC(C(=O)O)CC1 (stereo not given)	-0.4	3.9	-18.2	13.9	-0.7	21.1	nt
COCCn1c(C)cc(C2=NNC(=Nc3ccccc3F)SC2)c1C	-0.2	-6.8	67.1*	-0.3	3.5	0.6	?
O=c1cc(-c2ccc(Cl)c(Cl)c2)[nH][nH]1	-0.7	0.1	56.9*	8.1	2.6	-4.2	-19.7
CSCCC(NC(=O)OC(C)(C)C)C(=O)Oc1ccc2c(=O)c(-c3ccc4c(c3)OCCO4)coc2c1 (stereo not given)	0.6	6.0	-30.0	-3.7	nt	18.0	nt
COc1ccc(CC(=O)OCC(=O)N2CCN(S(=O)(=O)c3ccc(C)cc3C)CC2)cc1	-2.0	-3.5	88.5*	3.1	nt	-0.5	-12.2
Cc1ccc(C(=O)Nc2ccc3c(c2)OCCO3)c(C)c1	-1.8	5.6	70.8*	13.9	8.9	-2.3	?
C=CCN=C1NN=C(c2ccc3c(c2)OCCO3)CS1	-1.8	-3.4	59.3*	10.5	4.3	3.1	79.3*
Nc1cc(=O)n(Cc2ccccc2)c(N)c1C(=O)NCc1ccccc1	nt	-1.3	nt	nt	nt	nt	nt
CCC(=O)NC(c1ccc(OC)cc1)c1c(O)ccc2ccccc12 (stereo not given)	-1.4	15.4	-22.5	-0.6	-8.6	14.7	nt
CCc1cc2c(=O)n(-c3ccccc3)c(SCC(N)=O)nc2s1	-0.6	-0.8	-10.7	0.0	-4.7	2.1	nt
